Measured values: the supplement of paper PMC3545927
This is one part of the list. No count for the full screen is at hand.

Molecular target: furin, P09958
Assay: furin cleavage Z-score vs untreated control; higher = more cleavage, active = 3.5 or more, inactive = 1 or less, 8 variable residues between constant flanks
In short: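 Read counts from sequencing released DNA gave abundance for each bead-bound 8-mer peptide–cDNA fusion cut by purified furin over 7.5, 15 or 30 min. The cleavage Z-score compares log counts with furin-free reactions after lowess adjustment and median absolute deviation scaling.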
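Further: purified furin at 1:10 enzyme:substrate in 50 mM HEPES pH 7.5.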

furin, P09958, sequence (P09958 whole entry): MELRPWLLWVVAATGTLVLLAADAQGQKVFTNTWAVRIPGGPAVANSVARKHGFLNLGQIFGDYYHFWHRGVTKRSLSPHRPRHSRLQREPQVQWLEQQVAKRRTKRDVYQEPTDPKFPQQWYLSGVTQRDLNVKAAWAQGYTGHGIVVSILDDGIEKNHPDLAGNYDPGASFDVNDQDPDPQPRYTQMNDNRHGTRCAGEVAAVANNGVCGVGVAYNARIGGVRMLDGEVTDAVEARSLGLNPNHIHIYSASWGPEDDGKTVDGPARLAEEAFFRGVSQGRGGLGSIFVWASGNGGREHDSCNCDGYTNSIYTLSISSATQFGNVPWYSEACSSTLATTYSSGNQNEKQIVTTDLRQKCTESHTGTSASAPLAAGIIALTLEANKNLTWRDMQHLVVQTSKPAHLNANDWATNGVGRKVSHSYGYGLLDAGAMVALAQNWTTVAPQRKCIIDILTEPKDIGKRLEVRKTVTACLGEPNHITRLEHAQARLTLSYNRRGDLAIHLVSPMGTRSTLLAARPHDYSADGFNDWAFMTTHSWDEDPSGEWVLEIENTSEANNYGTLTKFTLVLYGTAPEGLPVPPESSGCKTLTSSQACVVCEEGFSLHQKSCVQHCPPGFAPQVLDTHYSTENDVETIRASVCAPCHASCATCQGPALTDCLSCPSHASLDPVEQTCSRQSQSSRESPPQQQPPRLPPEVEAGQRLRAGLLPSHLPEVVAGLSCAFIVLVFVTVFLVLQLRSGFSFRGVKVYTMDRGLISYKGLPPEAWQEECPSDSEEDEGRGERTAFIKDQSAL

Row | Sequence | furin cleavage Z-score (7.5 min) | furin cleavage Z-score (15 min) | furin cleavage Z-score (30 min)
1 | CALNKSFRRAAGNASASA [FS-354] | 0.697 (inactive) | -0.445 (inactive) | 1.37
2 | CAFSHRQVRYAGNASASA [FS-929] | 0.403 (inactive) | 1.8 | 2.61
3 | CANRARFRRAAGNASASA [FS-64] | 8.77 (active) | 9.51 (active) | 7.84 (active)
4 | CAVVCRSMSYAGNASASA [HC90] | 1.85 | 0.752 (inactive) | 0.571 (inactive)
5 | CAFRARFRRLAGNASASA [FS-526] | 10.4 (active) | 12.1 (active) | 9.87 (active)
6 | CAFRARQIRYAGNASASA [FS-419] | 2.8 | 5.19 (active) | 2.15
7 | CADCTTPCSGAGNASASA [HC1951] | 0.95 (inactive) | 0.00642 (inactive) | 1.2
8 | CAMEECSQVLAGNASASA [HC1750] | 1.44 | -0.739 (inactive) | 1.26
9 | CALPYLVAYQAGNASASA [HC952] | 0.718 (inactive) | -1.65 (inactive) | -1.41 (inactive)
10 | CAFLTRVEAQAGNASASA [HC585] | -0.981 (inactive) | 1.44 | -1 (inactive)
11 | CALPKRVRRQAGNASASA [FS-1029] | 11.3 (active) | 12.3 (active) | 8.74 (active)
12 | CAVPYFVRVQAGNASASA [HC615] | -1.87 (inactive) | 0.165 (inactive) | -0.325 (inactive)
13 | CAVPERCRRQAGNASASA [FS-1580] | 6.62 (active) | 9.1 (active) | 6.98 (active)
14 | CACSTRVRRQAGNASASA [FS-120] | 11 (active) | 8.81 (active) | 7.5 (active)
15 | CAVGDLCGSVAGNASASA [HC299] | -0.438 (inactive) | -0.375 (inactive) | 1.2
16 | CATTPCSPSWAGNASASA [HC1899] | 0.637 (inactive) | 0.489 (inactive) | -0.787 (inactive)
17 | CAPEFFTELDAGNASASA [HC1220] | -0.864 (inactive) | -0.533 (inactive) | -1.32 (inactive)
18 | CAAVQRVPRDAGNASASA [FS-1312] | 6.89 (active) | 6.58 (active) | 5.33 (active)
19 | CALQERVPRDAGNASASA [FS-1366] | 7.28 (active) | 7.82 (active) | 7.62 (active)
20 | CAFVQRVFRDAGNASASA [FS-776] | -0.109 (inactive) | -0.244 (inactive) | 0.515 (inactive)
21 | CAQRQPFPRDAGNASASA [FS-951] | 0.0863 (inactive) | 0.099 (inactive) | -1.03 (inactive)
22 | CAVVCCWMSYAGNASASA [HC107] | -0.895 (inactive) | 0.873 (inactive) | -1.73 (inactive)
23 | CASQPCSAHLAGNASASA [HC2502] | -0.0566 (inactive) | 0.435 (inactive) | 0.0846 (inactive)
24 | CARARRGGGSAGNASASA [FS-2645] | -0.34 (inactive) | -0.574 (inactive) | 0.0356 (inactive)
25 | CARARRGLRGAGNASASA [FS-1817] | 1.71 | 0.637 (inactive) | 3.32

Row | Sequence | furin cleavage Z-score (7.5 min) | furin cleavage Z-score (15 min) | furin cleavage Z-score (30 min)
26 | CARARRDAGPAGNASASA [FS-3150] | 10.1 (active) | 11.6 (active) | 7.77 (active)
27 | CARARRGPSPAGNASASA [FS-2131] | -1.25 (inactive) | -0.123 (inactive) | -0.828 (inactive)
28 | CARARRGTSGAGNASASA [FS-2646] | 3.84 (active) | 5.25 (active) | 5.55 (active)
29 | CARARRSASPAGNASASA [FS-2481] | 8.11 (active) | 8.29 (active) | 5.23 (active)
30 | CARHYKSASPAGNASASA [FS-1718] | -1.62 (inactive) | -1.27 (inactive) | -1.9 (inactive)
31 | CARARRDHFSAGNASASA [FS-2642] | 1.38 | 1.33 | 3.76 (active)
32 | CANTPCSAHLAGNASASA [HC2481] | -0.479 (inactive) | -0.245 (inactive) | 0.352 (inactive)
33 | CAMEECSWHLAGNASASA [HC1728] | -0.727 (inactive) | 1.63 | 1.16
34 | CAGNASRCWVAGNASASA [HC277] | -0.19 (inactive) | 0.165 (inactive) | -0.828 (inactive)
35 | CARARRGVEVAGNASASA [FS-2647] | 4.52 (active) | 5.87 (active) | 6.09 (active)
36 | CAQLPCEPEPAGNASASA [HC1240] | 0.775 (inactive) | -0.524 (inactive) | -0.783 (inactive)
37 | CAFFSVLIARAGNASASA [HC1585] | -2.48 (inactive) | -0.777 (inactive) | -0.815 (inactive)
38 | CAYLLRRRRNAGNASASA [FS-1620] | 5.7 (active) | 4.73 (active) | 3.09
39 | CAHLSRRRRNAGNASASA [FS-1007] | 11.1 (active) | 9.66 (active) | 7.89 (active)
40 | CAYLLPRRGPAGNASASA [HC178] | -0.496 (inactive) | -0.768 (inactive) | -0.313 (inactive)
41 | CAECTTPCSGAGNASASA [HC1144] | -0.495 (inactive) | -0.922 (inactive) | -0.582 (inactive)
42 | CAEVVTSTRVAGNASASA [HC2233] | -0.495 (inactive) | 0.515 (inactive) | -0.63 (inactive)
43 | CAAIGRSRRVAGNASASA [FS-114] | 2.54 | 1.95 | 4.65 (active)
44 | CAKSVRKRRVAGNASASA [FS-603] | 10.7 (active) | 11.6 (active) | 9.56 (active)
45 | CARSVRKVIVAGNASASA [FS-3099] | 0.811 (inactive) | -1.26 (inactive) | 0.845 (inactive)
46 | CAAIIPDREVAGNASASA [HC1007] | -0.132 (inactive) | -0.083 (inactive) | -0.0846 (inactive)
47 | CALSARRFRVAGNASASA [FS-1371] | 0.442 (inactive) | -0.766 (inactive) | 0.226 (inactive)
48 | CAATSRKRRVAGNASASA [FS-1311] | 7.4 (active) | 11 (active) | 9.97 (active)
49 | CAITSCSSNVAGNASASA [HC1552] | 0.153 (inactive) | 0.128 (inactive) | 0.563 (inactive)
